Results taken from PubChem BioAssay (Tox21).
Inconclusive results are not listed. Activity calls are given as the source filed them. Unless noted, the call rests on the fitted dose curve; in most records, active means well fitted curve in the direction sought with a large enough effect in the repeat runs; inconclusive means weak or mixed curves; inactive means no such curve, though single readings can be large; an effect the other way counts as inactive or inconclusive.

Assays:
[1] = A CellTox Green Cytotoxicity Assay to monitor cytotoxicity in HepG2 cells - 0 hour (AID 1224882); further: nearly all actives have a fitted effect of over 35% in size
Procedure, shortened: (§1)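 Cytotoxicity was tracked as dead-cell DNA fluorescence in HepG2 cells treated with test compounds at 37 C; each time-point value comes from one kinetic series spanning 0, 8, 16, 24, 32 and 40 h.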

[2] = A CellTox Green Cytotoxicity Assay to monitor cytotoxicity in HepG2 cells - 32 hour (AID 1224883); further: nearly all actives have a fitted effect of over 50% in size
Procedure, shortened: as §1

[3] = A CellTox Green Cytotoxicity Assay to monitor cytotoxicity in HEK293 cells - 8 hour (AID 1224884); further: nearly all actives have a fitted effect of over 35% in size
Procedure, shortened: (§2)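 Real-time, in one plate: 600 HEK293 cells/well with dead-cell DNA dye, pinned compound after 5 h, 37 C incubation over 40 h; viable cells give no appreciable fluorescence.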

[4] = qHTS RealTime-Glo MT Cell Viability Assay in HepG2 cells - 16 hour (AID 1224885); further: nearly all actives have a fitted effect of over 50% in size
Procedure, shortened: (§3)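 Compound treatment began 5 h after plating HepG2 cells (600/well) with NanoLuc luciferase and prosubstrate. Plates stayed at 37 C for 40 h; luminescence was captured at six time points, 0 h through 40 h.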

[5] = qHTS RealTime-Glo MT Cell Viability Assay in HEK293 cells - 24 hour (AID 1224886); further: top concentration of the series differs between compounds; nearly all actives have a fitted effect of over 50% in size
Procedure, shortened: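 Quantitative high-throughput screen of the Tox21 10K library in HEK293: cells and RealTime-Glo reagents plated together, compound added at 5 h, luminescence monitored through 40 h at 37 C.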

[6] = qHTS RealTime-Glo MT Cell Viability Assay in HEK293 cells - 8 hour (AID 1224887); further: top concentration of the series differs between compounds; nearly all actives have a fitted effect of over 50% in size
Procedure, shortened: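 Kinetic, non-lysing viability readout. Seed HEK293 (600/well) with reagent, incubate 5 h at 37 C/5% CO2, pin 23 nL compound in DMSO, incubate at 37 C, read luminescence at 0, 8, 16, 24, 32, 40 h.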

[7] = A CellTox Green Cytotoxicity Assay to monitor cytotoxicity in HEK293 cells - 16 hour (AID 1224888); further: nearly all actives have a fitted effect of over 35% in size
Procedure, shortened: as §2

[8] = qHTS RealTime-Glo MT Cell Viability Assay in HepG2 cells - 0 hour (AID 1224889); further: nearly all actives have a fitted effect of over 50% in size
Procedure, shortened: as §3

[9] = A CellTox Green Cytotoxicity Assay to monitor cytotoxicity in HepG2 cells - 8 hour (AID 1224890); further: nearly all actives have a fitted effect of over 45% in size
Procedure, shortened: as §1

[10] = qHTS assay to identify small molecule antagonists of the estrogen receptor alpha (ER-alpha) signaling pathway using the BG1 cell line in the presence of 0.1 nM 17-beta-estradiol - cell viability counter screen (AID 1259241); further: nearly all actives have a fitted effect of over 40% in size
Procedure, shortened: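 CellTiter-Fluor read (30 min, 37C) on ER-alpha/ERE-luc VM7Luc4E2 cells; 22 hr compound treatment; agonist 0.1 nM E2 final; same-well multiplex.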

[11] = qHTS assay to identify small molecule antagonists of the androgen receptor (AR) signaling pathway using the MDA cell line in the presence of 0.5 nM R1881 - cell viability counter screen (AID 1259242); further: nearly all actives have a fitted effect of over 45% in size
Procedure, shortened: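 Cells seeded at 3,000/well and allowed 5 hr at 37C, 0% CO2 before compound transfer and R1881 (0.5 nM final) addition; 16 hr later, live-cell protease fluorescence indicated cytotoxicity.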

[12] = biological target: Estrogen receptor (Homo sapiens) (UniProt P03372); experiment: qHTS assay to identify small molecule antagonists of the estrogen receptor alpha (ER-alpha) signaling pathway using the BG1 cell line in the presence of 0.1 nM 17-beta-estradiol (AID 1259244); further: nearly all actives have a fitted effect of over 50% in size
Procedure, shortened: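 Luciferase signal from VM7Luc4E2 ERE-reporter cells, co-dosed with test compound and 0.1 nM final 17beta-estradiol for 22 h, read with ONE-Glo.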

[13] = qHTS assay to identify small molecule HDAC inhibitors (AID 1259364);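 further: wild-type HCT-116 cells with endogenous class I/II HDAC activity; top concentration of the series differs between compounds; nearly all actives have a fitted effect of over 45% in size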
Procedure, shortened: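 HCT-116 wt cells, 1,500/well, overnight attach. Compounds (DMSO) 2 h, 37 °C. HDAC-Glo I/II, 30 min RT. Luminescence.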

[14] = qHTS assay to identify small molecule HDAC inhibitors - cell viability counter screen (AID 1259365)
Procedure, shortened: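 To flag cytotoxic hits, 1,500 wild-type HCT-116 cells per well, plated the day before, receive test compounds for 2hr at 37 C before CellTiter-Glo reagent and a luminescence read.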

[15] = qHTS assay to identify small molecule antagonists of the sonic hedgehog signaling (Shh) pathway - cell viability counter screen (AID 1259367); further: nearly all actives have a fitted effect of over 55% in size
Procedure, shortened: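 Conditioned medium drove Shh signaling in 3T3 Gli1-Luc cells exposed to compounds at 37C and 5% CO2. Viability was determined from CellTiter-Fluor fluorescence, with reagent incubated 1 hr after 23 hr of treatment.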

[16] = qHTS assay to identify small molecule agonists of the sonic hedgehog signaling (Shh) pathway (AID 1259368; calls by dose curve;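 further: NIH/3T3-derived 3T3Gli1-Luc cells carrying a stable Gli1-driven firefly luciferase reporter; series mostly up to about 92 µM; nearly all actives have a fitted effect of over 15% in size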)
Procedure, shortened: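 Following a 24 hr incubation with DMSO-dissolved compounds at 37 C, 5% CO2, Gli1-Luc NIH/3T3-derived cells received luciferase reagent for 30 min at room temperature prior to luminescence measurement.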

[17] = qHTS assay to identify small molecule antagonists of the sonic hedgehog signaling (Shh) pathway (AID 1259369; calls by dose curve; further: nearly all actives have a fitted effect of over 45% in size)
Procedure, shortened: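 Read-out is luminescence from a firefly luciferase gene controlled by the Gli1 response element, in 3T3Gli1-Luc cells pre-incubated 4hr then exposed to compounds and conditioned medium for 24hr.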

[18] = biological target: Androgen receptor (Homo sapiens) (UniProt P10275); experiment: qHTS assay to identify small molecule antagonists of the androgen receptor (AR) signaling pathway using the MDA cell line in the presence of 0.5 nM R1881 (AID 1259243); further: nearly all actives have a fitted effect of over 50% in size
Procedure, shortened: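 Luminescence from an AR/GR-responsive MMTV-luciferase construct in MDA-kb2 breast carcinoma cells, read 30 min after ONE-Glo, following 16 hr co-treatment with compounds and 0.5 nM R1881.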

[19] = qHTS assay to identify small molecule phospholipidosis (PLD) inducers (AID 1259344; active means well fitted curve in the direction sought with a large enough effect; an effect the other way counts as inactive or inconclusive)
Procedure, shortened: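 After 4 h attachment on collagen I, HepG2 cells were dosed with compound alongside LipidTOX Red, kept 24 h at 37 C, fixed, and imaged for lamellar phospholipid pits.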

[20] = qHTS assay to identify small molecule agonists of the sonic hedgehog signaling (Shh) pathway - cell viability counter screen (AID 1259366); further: nearly all actives have a fitted effect of over 50% in size
Procedure, shortened: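 Fluorescence from CellTiter-Fluor reports live cells in this counter screen. NIH/3T3-derived Gli1-Luc reporter cells receive test compounds for 24hr at 37C; reagent goes in at 23hr.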

Measured: Potency

Chain of Estrogen receptor (Homo sapiens) (P03372 whole entry, looked up): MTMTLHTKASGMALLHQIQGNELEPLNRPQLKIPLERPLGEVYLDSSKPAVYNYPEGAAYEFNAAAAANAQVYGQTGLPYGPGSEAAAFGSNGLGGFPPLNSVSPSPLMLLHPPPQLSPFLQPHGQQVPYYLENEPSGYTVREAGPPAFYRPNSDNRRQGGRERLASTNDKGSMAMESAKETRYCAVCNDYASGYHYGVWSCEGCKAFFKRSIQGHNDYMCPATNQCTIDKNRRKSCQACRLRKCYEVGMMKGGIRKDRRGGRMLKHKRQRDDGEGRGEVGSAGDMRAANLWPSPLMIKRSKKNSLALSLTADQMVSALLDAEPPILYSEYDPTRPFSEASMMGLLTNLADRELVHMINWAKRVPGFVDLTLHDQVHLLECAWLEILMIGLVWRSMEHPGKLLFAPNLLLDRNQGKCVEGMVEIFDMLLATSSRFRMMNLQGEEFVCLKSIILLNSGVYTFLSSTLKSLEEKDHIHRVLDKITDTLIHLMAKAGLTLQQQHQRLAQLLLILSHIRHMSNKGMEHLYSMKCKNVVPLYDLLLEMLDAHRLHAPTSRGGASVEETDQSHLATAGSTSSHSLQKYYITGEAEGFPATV
Chain of Androgen receptor (Homo sapiens) (P10275 whole entry, looked up): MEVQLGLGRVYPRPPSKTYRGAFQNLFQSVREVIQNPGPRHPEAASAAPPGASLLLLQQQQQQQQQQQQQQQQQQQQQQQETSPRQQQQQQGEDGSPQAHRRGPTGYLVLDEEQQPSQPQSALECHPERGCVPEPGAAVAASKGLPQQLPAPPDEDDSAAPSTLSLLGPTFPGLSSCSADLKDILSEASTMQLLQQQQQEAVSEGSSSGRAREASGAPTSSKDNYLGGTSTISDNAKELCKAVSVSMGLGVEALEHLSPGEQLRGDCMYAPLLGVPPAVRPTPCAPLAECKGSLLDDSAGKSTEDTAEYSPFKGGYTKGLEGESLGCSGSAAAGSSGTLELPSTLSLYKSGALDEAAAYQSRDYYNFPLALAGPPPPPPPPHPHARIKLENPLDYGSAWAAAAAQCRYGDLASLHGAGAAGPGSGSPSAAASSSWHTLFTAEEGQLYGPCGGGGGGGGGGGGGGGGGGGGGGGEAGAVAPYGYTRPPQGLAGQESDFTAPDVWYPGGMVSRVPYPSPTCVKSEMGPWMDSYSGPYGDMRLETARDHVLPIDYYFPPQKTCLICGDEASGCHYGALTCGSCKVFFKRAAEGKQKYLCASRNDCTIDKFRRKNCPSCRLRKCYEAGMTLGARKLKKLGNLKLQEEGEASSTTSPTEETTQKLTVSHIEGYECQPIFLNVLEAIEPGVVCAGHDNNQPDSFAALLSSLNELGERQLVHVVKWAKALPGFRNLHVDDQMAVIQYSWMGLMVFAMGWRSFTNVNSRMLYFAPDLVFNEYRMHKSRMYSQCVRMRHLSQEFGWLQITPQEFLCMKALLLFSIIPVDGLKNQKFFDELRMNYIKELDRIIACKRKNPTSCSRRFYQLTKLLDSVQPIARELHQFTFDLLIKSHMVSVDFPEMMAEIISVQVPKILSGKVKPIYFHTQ

O=c1c2ccccc2nnn1CCl
not listed: [18] | [19] | [20]
inactive: all other assays above

CCOc1nc2cccc(C(=O)O)c2n1Cc1ccc(-c2ccccc2-c2nn[nH]n2)cc1
not listed: [12] | [15]
inactive: all other assays above

Cn1c(NCCN(CCO)CCCc2ccc([N+](=O)[O-])cc2)cc(=O)n(C)c1=O
not listed: [12] | [18] | [20]
inactive: all other assays above

Cc1ncsc1CCO
not listed: [18] | [19]
inactive: all other assays above

CC(CN)CCCN (stereo unspecified)
not listed: [15] | [17] | [18] | [19]
inactive: all other assays above

OCC1CC2CC1C1CCC(CO)C21 (stereo unspecified)
not listed: [18] | [19]
inactive: all other assays above

CCN(CC)C(C)=O
not listed: [12] | [18] | [19]
inactive: all other assays above
